# Experimental data as given in PubChem BioAssay.
# Active and inactive are the calls of the source. The rule behind the calls is not given here.
# Assay: blockers of DNA damage checkpoint Chk1 activation – imaging, HeLa, hydroxyurea, phospho-Chk1 antibody, percent positive cells, primary screen (AID 1186)
# Settings: hydroxyurea-induced phospho-Chk1 immunofluorescence imaging, higher = more signal
row,Structure (SMILES),z-score
1,CCOC(=O)C1=CCC(c2cc3ccccc3[nH]2)N(S(=O)(=O)c2ccccc2[N+](=O)[O-])C1 (stereo unspecified),-0.285 (inactive)
2,COCC1=C([C@H](O)CCc2ccccc2)[C@H](CO)n2c(=O)n(-c3ccccc3)c(=O)n2C1,-0.48 (inactive)
3,C=CCC(OC(C)=O)[C@@H]1[C@@H](N(Cc2ccc(-c3ccccc3)cc2)C(=O)c2cccc3ccccc23)c2cc(OCCCO)ccc2N1C(=O)c1ccc2ccccc2c1 (stereo partly specified),-0.293 (inactive)
4,Cc1ccc(S[C@]2(C(=O)NCCN3CCOCC3)CC(=O)N(C3CCCCC3)[C@@H]2c2ccc(CO)cc2I)cc1,0.134 (inactive)
5,CCOC(=O)C[C@H]1[C@H](OC(=O)c2cc3ccccc3oc2=O)[C@@H](NC(=O)C2CCCCC2)c2cc(OCCCO)ccc2N1C(=O)Cc1ccc(OC)cc1,0.521 (inactive)
6,CC(=O)n1cc(C(O)C2C=CC3C(=O)N(c4ccccc4)C(=O)C3N2Nc2ccccc2F)c2ccccc21 (stereo unspecified),-0.0566 (inactive)
7,NC(=O)NCC#Cc1ccc2c(c1)[C@]1(C(=O)N2)[C@H](C(=O)Nc2nc3ccccc3s2)[C@H]2C(=O)O[C@H](c3ccccc3)[C@H](c3ccccc3)N2[C@@H]1c1ccc(OCCO)cc1,0.287 (inactive)
8,[N-]=[N+]=Nc1ccccc1[C@@H]1OC(c2ccc(OCCCO)cc2)=N[C@]1(Cc1ccccc1)C(N)=O,-0.707 (inactive)
9,NC(=O)NCC#Cc1ccc2c(c1)[C@]1(C(=O)N2)[C@H](C(=O)N2CCCCCCC2)[C@H]2C(=O)O[C@H](c3ccccc3)[C@H](c3ccccc3)N2[C@@H]1c1ccc(O)cc1,0.0378 (inactive)
10,COC(=O)C1=CC(CCCO)=CC(C2CC2)N(Cc2cccc(OC(F)(F)F)c2)C=C1C(=O)OC (stereo unspecified),-0.316 (inactive)
11,COCCOC(=O)N1C(=O)[C@@]2(c3cc(C#CC4(O)CCCCCC4)ccc31)[C@H](c1ccc(OCCO)cc1)N1[C@H](c3ccccc3)[C@H](c3ccccc3)OC(=O)[C@H]1[C@@H]2C(=O)N1CCCCCCC1,-0.0238 (inactive)

# Assay: blockers of DNA damage checkpoint Chk1 activation – imaging, HeLa, hydroxyurea, phospho-Chk1 nuclear intensity, primary screen (AID 1187); note: test concentration not given here
# Settings: hydroxyurea-induced phospho-Chk1 immunofluorescence imaging, higher = more signal
row,Structure (SMILES),z-score
1,C=C(CCCC)C(=O)CC[C@H](OC(C)=O)c1ccccc1OCCO,0.126 (inactive)
2,O=C1O[C@H](c2ccccc2)[C@H](c2ccccc2)N2[C@H]1[C@@H](C(=O)N1CCN(c3ncccn3)CC1)[C@]1(C(=O)Nc3ccccc31)[C@H]2c1ccc(O)cc1,1.46 (inactive)
3,CO[C@H]1O[C@H](CO)[C@@H](OC(=O)Nc2ccccc2)[C@@H]2OC(=O)[C@H](Cc3ccccc3)C/C=C/C[C@@H](Cc3ccccc3)C(=O)O[C@@H]12,-0.628 (inactive)
4,C=CCNC(=O)[C@@H]1[C@H]2C(=O)O[C@H](c3ccccc3)[C@H](c3ccccc3)N2[C@H](c2ccc(O)cc2)[C@@]12C(=O)Nc1ccc(C#CC3(O)CCCCCC3)cc12,-0.0283 (inactive)
5,C=CCC(OC(C)=O)[C@@H]1[C@@H](N(Cc2ccc(-c3cccc(C(F)(F)F)c3)o2)C(=O)Cc2ccc(F)cc2)c2cc(OCCCO)ccc2N1C(=O)c1ccc2ccccc2n1 (stereo partly specified),0.64 (inactive)
6,CO[C@H]1O[C@H](CO)[C@@H](OC(=O)Nc2ccc(C(F)(F)F)cc2)[C@H](OC(=O)Nc2ccccc2-c2ccccc2)[C@@H]1OC(=O)Nc1ccccc1-c1ccccc1,0.0324 (inactive)
7,CCCCC(=C=CC[C@H](O)c1ccc(OCCO)cc1)C[C@H](O)c1ccccn1,0.451 (inactive)
8,NC(=O)[C@@]1(CCS(=O)(=O)c2ccccc2)COC(c2ccc(OCCCO)cc2)=N1,-1.12 (inactive)
9,CC(=O)NCCCC[C@@H]1NC(=O)[C@@H]2C[C@H](C(=O)NCCCCCC[N+](C)(C)C)[C@H](c3ccc(O)cc3)N2C1=O,0.817 (inactive)
10,O=C1C2C=CC(C(O)c3cccc(O)c3)N(Nc3ccccc3F)C2C(=O)N1c1ccccc1 (stereo unspecified),-1.33 (inactive)
11,COCCOC(=O)N1C(=O)[C@@]2(c3cc(C#CCCO)ccc31)[C@H](C(=O)N1CCN(c3ncccn3)CC1)[C@H]1C(=O)O[C@H](c3ccccc3)[C@H](c3ccccc3)N1[C@@H]2c1ccc(O)cc1,-0.772 (inactive)
12,COc1cccc(OC)c1C(=O)O[C@H]1[C@@H]2OC(=O)[C@H](Cc3cccc(Br)c3)C/C=C/C[C@@H](Cc3cccc(Br)c3)C(=O)O[C@H]2[C@@H](OC)O[C@@H]1CO,0.0783 (inactive)
13,COc1ccc([Si](C)(C)[C@@H]2[C@@H](CCO)O[C@]3(C(=O)N(Cc4ccccc4)c4ccc(N5C(=O)c6ccccc6Oc6ccccc65)cc43)[C@H]2C)cc1,-0.253 (inactive)
14,CC(C)CNC(=O)[C@@H]1c2ccccc2C(=O)N(CC23CC4CC(CC(C4)C2)C3)[C@H]1c1ccc(CO)cc1,-0.0264 (inactive)
15,C=C(COC)/C(=C/C[C@H](OC(=O)c1ccncc1)c1cccc(OCCO)c1)c1cnc2ccccc2c1,0.275 (inactive)
16,CN1C(=O)C2C=CC(C(O)c3ccc(-c4ccccc4)s3)N(Nc3ccccc3)C2C1=O (stereo unspecified),-0.316 (inactive)
17,COc1ccc(NC(=O)O[C@H]2[C@H](OC(=O)Nc3ccc4c(c3)OCO4)[C@H](OC(=O)Nc3ccc4c(c3)OCO4)[C@@H](OC)O[C@@H]2CO)cc1,0.267 (inactive)
18,C=CCOC(=O)[C@H]1[C@@H]2C(=O)O[C@@H](c3ccccc3)[C@@H](c3ccccc3)N2[C@@H](c2ccc(OCCOC(=O)[C@H]3C[C@H]4C(=O)NCC(=O)N4[C@H]3c3ccc(O)cc3)cc2)[C@]12C(=O)Nc1ccc(I)cc12,-1.08 (inactive)

row,Structure (SMILES),z-score
1,COCCOC(=O)N1C(=O)[C@@]2(c3cc(C#CC4=CCCCC4)ccc31)[C@H](C(=O)N1CCN(c3ncccn3)CC1)[C@H]1C(=O)O[C@H](c3ccccc3)[C@H](c3ccccc3)N1[C@@H]2c1ccccc1OCCO,-0.475 (inactive)
2,C=C(COC)C(=O)CC[C@@H](OC(C)=O)c1ccc(OCCO)cc1,0.241 (inactive)
3,O=C1C2C=CC(C(O)c3ccc([N+](=O)[O-])cc3)N(Nc3ccccc3)C2C(=O)N1c1ccccc1 (stereo unspecified),-0.168 (inactive)
4,COCCCNC(=O)[C@@H]1c2ccccc2C(=O)N(C2CCCCC2)[C@H]1c1ccc(CO)cc1,-0.182 (inactive)
5,C=CCN1C(=O)[C@]2(O[C@H](CCO)[C@@H]([Si](C)(C)c3ccc(OC)cc3)[C@@H]2C)c2ccccc21,-1.58 (inactive)
6,C=CCC(OC(C)=O)[C@@H]1[C@@H](N(Cc2cc3ccccc3o2)C(=O)Cc2ccc(OC)cc2)c2cc(OCCCO)ccc2N1C(=O)Cc1ccc2ccccc2c1 (stereo partly specified),0.517 (inactive)
7,CCOC(=O)C1=CCC(c2cc3ccccc3[nH]2)N(S(=O)(=O)c2ccccc2[N+](=O)[O-])C1 (stereo unspecified),-0.518 (inactive)
8,COCC1=C([C@H](O)CCc2ccccc2)[C@H](CO)n2c(=O)n(-c3ccccc3)c(=O)n2C1,1.51 (inactive)
9,C=CCC(OC(C)=O)[C@@H]1[C@@H](N(Cc2ccc(-c3ccccc3)cc2)C(=O)c2cccc3ccccc23)c2cc(OCCCO)ccc2N1C(=O)c1ccc2ccccc2c1 (stereo partly specified),-0.006 (inactive)
10,Cc1ccc(S[C@]2(C(=O)NCCN3CCOCC3)CC(=O)N(C3CCCCC3)[C@@H]2c2ccc(CO)cc2I)cc1,0.114 (inactive)
11,CCOC(=O)C[C@H]1[C@H](OC(=O)c2cc3ccccc3oc2=O)[C@@H](NC(=O)C2CCCCC2)c2cc(OCCCO)ccc2N1C(=O)Cc1ccc(OC)cc1,-0.306 (inactive)
12,CC(=O)n1cc(C(O)C2C=CC3C(=O)N(c4ccccc4)C(=O)C3N2Nc2ccccc2F)c2ccccc21 (stereo unspecified),0.153 (inactive)
13,NC(=O)NCC#Cc1ccc2c(c1)[C@]1(C(=O)N2)[C@H](C(=O)Nc2nc3ccccc3s2)[C@H]2C(=O)O[C@H](c3ccccc3)[C@H](c3ccccc3)N2[C@@H]1c1ccc(OCCO)cc1,0.68 (inactive)
14,[N-]=[N+]=Nc1ccccc1[C@@H]1OC(c2ccc(OCCCO)cc2)=N[C@]1(Cc1ccccc1)C(N)=O,-0.543 (inactive)
15,NC(=O)NCC#Cc1ccc2c(c1)[C@]1(C(=O)N2)[C@H](C(=O)N2CCCCCCC2)[C@H]2C(=O)O[C@H](c3ccccc3)[C@H](c3ccccc3)N2[C@@H]1c1ccc(O)cc1,-0.144 (inactive)
16,COC(=O)C1=CC(CCCO)=CC(C2CC2)N(Cc2cccc(OC(F)(F)F)c2)C=C1C(=O)OC (stereo unspecified),-0.0702 (inactive)
17,COCCOC(=O)N1C(=O)[C@@]2(c3cc(C#CC4(O)CCCCCC4)ccc31)[C@H](c1ccc(OCCO)cc1)N1[C@H](c3ccccc3)[C@H](c3ccccc3)OC(=O)[C@H]1[C@@H]2C(=O)N1CCCCCCC1,0.222 (inactive)
